PubChem BioAssay
Values without a mark were called inactive. The source made the active and inactive calls. Rule as the data show it, unless noted: active = inhibition above about 25%; inactive = the rest.

target: Nuclear receptor coactivator 1 (Homo sapiens) (UniProt Q15788); assay: SRC1 coactivator transcriptional activity inhibitors, confirmation, cell-based, luminescence, quadruplicate (AID 588820;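 active = mean inhibition above 46.68%, the untreated control wells mean plus 3 SD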;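 also: 0% = DMSO wells and 100% = gossypol 36 µM treated wells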); settings: HEK293 GAL4-SRC1 luciferase reporter, at 3.6 µM, active compounds read high
Sequence (Q15788 whole entry, looked up, the tested form may be a part): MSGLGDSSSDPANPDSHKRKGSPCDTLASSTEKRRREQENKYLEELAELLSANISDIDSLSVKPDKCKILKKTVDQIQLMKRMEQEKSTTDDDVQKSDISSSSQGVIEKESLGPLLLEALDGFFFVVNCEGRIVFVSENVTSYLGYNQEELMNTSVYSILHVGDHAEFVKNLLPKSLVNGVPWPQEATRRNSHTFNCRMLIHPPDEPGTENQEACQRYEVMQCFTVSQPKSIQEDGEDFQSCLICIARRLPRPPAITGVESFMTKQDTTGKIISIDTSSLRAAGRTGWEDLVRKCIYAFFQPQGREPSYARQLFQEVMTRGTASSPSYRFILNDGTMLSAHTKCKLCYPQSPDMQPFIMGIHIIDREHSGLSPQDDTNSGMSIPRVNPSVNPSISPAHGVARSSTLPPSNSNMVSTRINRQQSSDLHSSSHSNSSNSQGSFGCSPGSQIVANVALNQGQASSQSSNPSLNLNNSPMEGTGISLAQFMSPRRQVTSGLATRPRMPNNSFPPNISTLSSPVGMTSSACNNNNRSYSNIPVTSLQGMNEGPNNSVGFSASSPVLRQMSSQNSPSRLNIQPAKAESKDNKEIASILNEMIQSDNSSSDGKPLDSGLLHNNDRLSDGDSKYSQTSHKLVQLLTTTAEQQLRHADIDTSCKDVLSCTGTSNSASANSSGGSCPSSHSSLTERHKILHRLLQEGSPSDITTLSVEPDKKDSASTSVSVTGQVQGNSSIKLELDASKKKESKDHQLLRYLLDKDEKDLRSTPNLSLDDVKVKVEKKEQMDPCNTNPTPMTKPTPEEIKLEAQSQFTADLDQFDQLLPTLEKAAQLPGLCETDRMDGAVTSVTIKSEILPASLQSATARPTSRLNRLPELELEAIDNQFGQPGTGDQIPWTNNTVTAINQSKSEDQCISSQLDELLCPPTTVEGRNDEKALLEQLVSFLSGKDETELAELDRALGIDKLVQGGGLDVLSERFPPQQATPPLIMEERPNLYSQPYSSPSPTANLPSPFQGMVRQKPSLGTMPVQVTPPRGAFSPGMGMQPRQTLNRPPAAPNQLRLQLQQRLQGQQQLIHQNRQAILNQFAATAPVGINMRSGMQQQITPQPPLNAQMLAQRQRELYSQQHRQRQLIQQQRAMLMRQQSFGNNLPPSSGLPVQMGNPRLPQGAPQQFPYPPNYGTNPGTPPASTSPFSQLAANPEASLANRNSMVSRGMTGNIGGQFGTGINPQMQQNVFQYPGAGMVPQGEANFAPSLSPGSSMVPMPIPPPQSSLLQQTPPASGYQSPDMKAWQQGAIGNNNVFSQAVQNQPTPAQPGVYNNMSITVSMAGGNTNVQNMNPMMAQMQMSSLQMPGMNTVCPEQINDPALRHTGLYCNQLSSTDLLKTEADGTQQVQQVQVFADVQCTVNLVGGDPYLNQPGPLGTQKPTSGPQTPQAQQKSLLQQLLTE

Structure (SMILES) | inhibition
N#Cc1cc2ccncc2c2ccccc12 | 30.8%
Cc1cccc(NC(=O)c2cc(S(=O)(=O)N(C)c3ccc(F)cc3)ccc2Cl)n1 | -17.6%
O=C(c1ccccc1)C1CCN(C(=O)c2cccs2)CC1 | -10%
Cc1ccccc1C(=O)/C(C#N)=N/Nc1c(C)n(C)n(-c2ccccc2)c1=O | 34.3%
COc1cc2cc[n+](Cc3ccc([N+](=O)[O-])cc3)cc2cc1OC | -2.4%
Cc1ccnc(SC2CC(=O)N(c3ccc(C(C)C)cc3)C2=O)n1 (stereo not given) | 7.69%
Cc1c(/C(O)=C2\C(=O)C(=O)N(CCCN(C)C)C2c2ccccc2)cnn1-c1ccccc1 (stereo not given) | 6.48%
O=C(COC(=O)c1c(Cl)cccc1Cl)Nc1cc(Cl)ccc1Oc1ccccc1 | -14.1%
COc1ccc(OC)c(C2=NS(=O)(=O)N(C)C(C(=O)Nc3ccc(F)cc3F)=C2)c1 | -0.3%
COc1ccc(S(=O)(=O)Nc2ccc(F)c(Cl)c2)cc1OC | -9.19%
COc1ccccc1CNC(=O)C1CCCN(S(=O)(=O)c2cccc3nsnc23)C1 (stereo not given) | -23.4%
COc1ccc(CCNc2c3ccccc3nc3ccccc23)cc1OC | -6.86%
COC(=O)C(C)NC(=O)C12CC3CC(C1)CC(c1ccc(C)cc1)(C3)C2 (stereo not given) | -5.33%
CCCS(=O)(=O)c1c(S(=O)(=O)CCC)c2c(C)cccn2c1C(=O)N/N=C/c1cc(O)cc(O)c1 | 20.8%
COc1cc(OC)cc(C(=O)NNC(=O)c2ccccn2)c1 | 10.7%
O=C(NCCC(=O)N1CCCC(C(F)(F)F)C1)c1ccc(Br)cc1 (stereo not given) | -7.52%
COc1ccc(S(=O)(=O)N(C)C[C@H]2Oc3c(NC(=O)Nc4c(C)noc4C)cccc3C(=O)N([C@H](C)CO)C[C@@H]2C)cc1 | 6.86%
CCCCCOC(=O)C1=C(C)NC(=O)NC1c1ccc([N+](=O)[O-])cc1 (stereo not given) | -6.01%
O=C(COc1ccccc1-c1ccccc1)N/N=C/c1ccncc1 | -7.29%
COc1cc(NC(=O)c2cccc3c(-c4cnn(C)c4)coc23)cc(OC)c1OC | -26.3%

Structure (SMILES) | inhibition
Cc1cc(C)c2nc(NNC(=O)c3ccc(S(=O)(=O)N4CCc5ccccc5C4)cc3)sc2c1 | 32.2%
CCCCNC(=O)C1(C)CCCCN1C(=O)c1ccc2c(c1)C(C)(C)CCC2(C)C (stereo not given) | 7.49%
O=C(Nc1ccncc1)c1ccccc1[N+](=O)[O-] | 33.6%
COc1ccc(C(=O)NNC(=O)C(=O)Nc2ccc(C)c(Cl)c2)cc1 | 5.87%
CCC(Oc1ccccc1)C(=O)Nc1cc(C(F)(F)F)ccc1N1CCOCC1 (stereo not given) | 10.6%
COc1ccc(NC(=O)C2CCN(c3cnccn3)CC2)cc1Cl | 1.5%
COc1ccc(C(=O)n2cc(C(=O)c3cc(C)ccc3O)cn2)cc1OC | -3.44%
O=C1CC2(CCCC2)CC(=O)N1CCCCN1CCN(c2ncccn2)CC1 | 0.34%
CCOC(=O)c1c(NC(=O)C(C)N2CCN(C(=O)c3ccco3)CC2)sc2c1CCCC2 (stereo not given) | 16.6%
Cc1c(C(=O)NCC2COc3ccccc3O2)oc2ccc(S(=O)(=O)N3CCOCC3)cc12 (stereo not given) | -7.47%
CCN(C(=S)NC(=O)C1CC1)c1ccccc1 | -8.52%
C/C(=N\NC(=O)C(C)Oc1ccc([N+](=O)[O-])cc1)c1ccccn1 (stereo not given) | -226%
CC(=O)c1cccc(NC(=O)COc2cc3oc(=O)c(CC(C)O)c(C)c3cc2Cl)c1 (stereo not given) | 28.4%
CCOC(=O)C1(Cc2cccc(Cl)c2)CCCN(C(=O)c2ccoc2C)C1 (stereo not given) | -4.52%
CCC(C)C(=O)Nc1nc(C)c(-c2csc(Nc3cc(Cl)ccc3OC)n2)s1 (stereo not given) | -14.5%
CCc1ccc2oc(=O)cc(CN3CCN(Cc4ccccc4)CC3)c2c1 | -7.76%
Cc1sc2ncn3ncnc3c2c1C | 37.9%
CCCCC(=O)NC(c1ccc(N(CC)CC)cc1)c1ccc2cccnc2c1O (stereo not given) | 69.3% (active)
CCC(C)c1ccc(S(=O)(=O)Nc2cccnc2)cc1 (stereo not given) | -9.79%
Cc1cc(C)c(OCCN2CCCC2)c(Cl)c1 | -3.95%

system: not listed separately; assay: VP16 transactivation inhibitors, counter-screen for SRC1 inhibitor project, cell-based, luminescence, high throughput (AID 588824); settings: cell-based VP16 transactivation luciferase luminescence; at 3.6 µM; active compounds read high

Structure (SMILES) | inhibition
N#Cc1cc2ccncc2c2ccccc12 | 16.7%
Cc1cccc(NC(=O)c2cc(S(=O)(=O)N(C)c3ccc(F)cc3)ccc2Cl)n1 | -4.3%
O=C(c1ccccc1)C1CCN(C(=O)c2cccs2)CC1 | -0.27%
Cc1ccccc1C(=O)/C(C#N)=N/Nc1c(C)n(C)n(-c2ccccc2)c1=O | 21.1%
COc1cc2cc[n+](Cc3ccc([N+](=O)[O-])cc3)cc2cc1OC | -3.17%
Cc1ccnc(SC2CC(=O)N(c3ccc(C(C)C)cc3)C2=O)n1 (stereo not given) | -8.25%
Cc1c(/C(O)=C2\C(=O)C(=O)N(CCCN(C)C)C2c2ccccc2)cnn1-c1ccccc1 (stereo not given) | -4.83%
O=C(COC(=O)c1c(Cl)cccc1Cl)Nc1cc(Cl)ccc1Oc1ccccc1 | 4.43%
COc1ccc(OC)c(C2=NS(=O)(=O)N(C)C(C(=O)Nc3ccc(F)cc3F)=C2)c1 | 4.07%
COc1ccc(S(=O)(=O)Nc2ccc(F)c(Cl)c2)cc1OC | -10.6%
COc1ccccc1CNC(=O)C1CCCN(S(=O)(=O)c2cccc3nsnc23)C1 (stereo not given) | -0.08%
COc1ccc(CCNc2c3ccccc3nc3ccccc23)cc1OC | 26.2% (active)
COC(=O)C(C)NC(=O)C12CC3CC(C1)CC(c1ccc(C)cc1)(C3)C2 (stereo not given) | 4.73%
CCCS(=O)(=O)c1c(S(=O)(=O)CCC)c2c(C)cccn2c1C(=O)N/N=C/c1cc(O)cc(O)c1 | 24.6%
COc1cc(OC)cc(C(=O)NNC(=O)c2ccccn2)c1 | 2.65%
O=C(NCCC(=O)N1CCCC(C(F)(F)F)C1)c1ccc(Br)cc1 (stereo not given) | -9.82%
COc1ccc(S(=O)(=O)N(C)C[C@H]2Oc3c(NC(=O)Nc4c(C)noc4C)cccc3C(=O)N([C@H](C)CO)C[C@@H]2C)cc1 | 9.48%
CCCCCOC(=O)C1=C(C)NC(=O)NC1c1ccc([N+](=O)[O-])cc1 (stereo not given) | 2.27%
O=C(COc1ccccc1-c1ccccc1)N/N=C/c1ccncc1 | 13.6%
COc1cc(NC(=O)c2cccc3c(-c4cnn(C)c4)coc23)cc(OC)c1OC | -0.35%

Structure (SMILES) | inhibition
Cc1cc(C)c2nc(NNC(=O)c3ccc(S(=O)(=O)N4CCc5ccccc5C4)cc3)sc2c1 | 30% (active)
CCCCNC(=O)C1(C)CCCCN1C(=O)c1ccc2c(c1)C(C)(C)CCC2(C)C (stereo not given) | 10.7%
O=C(Nc1ccncc1)c1ccccc1[N+](=O)[O-] | 19%
COc1ccc(C(=O)NNC(=O)C(=O)Nc2ccc(C)c(Cl)c2)cc1 | -0.11%
CCC(Oc1ccccc1)C(=O)Nc1cc(C(F)(F)F)ccc1N1CCOCC1 (stereo not given) | 1.21%
COc1ccc(NC(=O)C2CCN(c3cnccn3)CC2)cc1Cl | 1.48%
COc1ccc(C(=O)n2cc(C(=O)c3cc(C)ccc3O)cn2)cc1OC | -0.92%
O=C1CC2(CCCC2)CC(=O)N1CCCCN1CCN(c2ncccn2)CC1 | 2.87%
CCOC(=O)c1c(NC(=O)C(C)N2CCN(C(=O)c3ccco3)CC2)sc2c1CCCC2 (stereo not given) | 12%
Cc1c(C(=O)NCC2COc3ccccc3O2)oc2ccc(S(=O)(=O)N3CCOCC3)cc12 (stereo not given) | 15.8%
CCN(C(=S)NC(=O)C1CC1)c1ccccc1 | -4.48%
C/C(=N\NC(=O)C(C)Oc1ccc([N+](=O)[O-])cc1)c1ccccn1 (stereo not given) | 45.6% (active)
CC(=O)c1cccc(NC(=O)COc2cc3oc(=O)c(CC(C)O)c(C)c3cc2Cl)c1 (stereo not given) | 22%
CCOC(=O)C1(Cc2cccc(Cl)c2)CCCN(C(=O)c2ccoc2C)C1 (stereo not given) | -3.85%
CCC(C)C(=O)Nc1nc(C)c(-c2csc(Nc3cc(Cl)ccc3OC)n2)s1 (stereo not given) | -1.24%
CCc1ccc2oc(=O)cc(CN3CCN(Cc4ccccc4)CC3)c2c1 | 2.82%
Cc1sc2ncn3ncnc3c2c1C | 27.7% (active)
CCCCC(=O)NC(c1ccc(N(CC)CC)cc1)c1ccc2cccnc2c1O (stereo not given) | 63.8% (active)
CCC(C)c1ccc(S(=O)(=O)Nc2cccnc2)cc1 (stereo not given) | -4.32%
Cc1cc(C)c(OCCN2CCCC2)c(Cl)c1 | 2.73%
